Screens as filed in PubChem BioAssay.
The list is not random: actives were taken first. Their share in the collection is about 12%.
Sfp inh: qHTS Assay for Inhibitors of Bacillus subtilis Sfp phosphopantetheinyl transferase (PPTase); 4'-phosphopantetheinyl transferase ffp (Bacillus subtilis), Q9F4F7; Biochemical Sfp PPTase activity, qHTS; Potency, µM, without a hit: largest response in the series, negative = inhibition, usual class: inhibitors; 310,000 compounds, 3.5% hits; AID 1490, 2009;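 also: the enzyme is Sfp with the accession as filed and its product quenches rhodamine fluorescence; 0% = enzyme reaction without inhibitor and -100% = no enzyme wells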
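Step 1, compound plus 15 nM Sfp-PPTase, 15 min, room temperature. Step 2, add rhodamine-CoA (5 uM) and BHQ-2-YbbR (12.5 uM). Step 3, read 525/598 nm fluorescence at 0 and 30 min.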
ALDH1A1 inh: qHTS Assay for Inhibitors of Aldehyde Dehydrogenase 1 (ALDH1A1). Aldehyde dehydrogenase 1A1 (Homo sapiens), P00352. Purified ALDH1A1, NADH fluorescence, propionaldehyde substrate. Potency, µM (doses to about 75.3 µM), for the others: top-dose activity, negative = inhibition, hits mostly inhibitors. 220,000 compounds, 7.3% hits. AID 1030, 2008; active = well fitted inhibition curve with a large enough effect, not every such curve was filed as active; inconclusive = small, poorly fitted or top-dose-only effect, or another doubt; inactive = no such curve, though single readings can be large or run the other way;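 also: plate controls were no enzyme wells and a reference inhibitor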
RORgamma inh: qHTS for inhibitors of ROR gamma transcriptional activity. Nuclear receptor ROR-gamma (Mus musculus), P51450. Drosophila S2 Gal4-RORgamma UAS-luciferase reporter, 20 h. Potency, µM (highest dose often 53.6 µM), for inactives: top-dose activity change, negative = inhibition, usual class: inhibitors. 310,000 compounds, 5.4% hits. AID 2551, 2010; also: nearly all actives have a fitted effect of over 60% in size
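In this cell-based reporter format, copper sulfate (700 uM final) drives Gal4–ROR gamma fusion expression from a metallothionein promoter in Drosophila Schneider cells; compounds preincubated 1 hr, reporter read after 20 hr at ambient temperature.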
PLK1 PBD block: qHTS for Inhibitors of PLK1-PDB (polo-like kinase 1 - polo-box domain): Primary Screen; Serine/threonine-protein kinase PLK1 (Homo sapiens), P53350; Plk1 PBD binding of FITC phosphopeptide, fluorescence polarization; Potency, µM, without a hit: max response, negative = inhibition, usual class: inhibitors; 360,000 compounds, 2.8% hits; AID 720504, 2013; also: series mostly up to about 57 µM; nearly all actives have a fitted effect of over 65% in size
Target sequence (P53350 whole entry, looked up, the tested form may be a part): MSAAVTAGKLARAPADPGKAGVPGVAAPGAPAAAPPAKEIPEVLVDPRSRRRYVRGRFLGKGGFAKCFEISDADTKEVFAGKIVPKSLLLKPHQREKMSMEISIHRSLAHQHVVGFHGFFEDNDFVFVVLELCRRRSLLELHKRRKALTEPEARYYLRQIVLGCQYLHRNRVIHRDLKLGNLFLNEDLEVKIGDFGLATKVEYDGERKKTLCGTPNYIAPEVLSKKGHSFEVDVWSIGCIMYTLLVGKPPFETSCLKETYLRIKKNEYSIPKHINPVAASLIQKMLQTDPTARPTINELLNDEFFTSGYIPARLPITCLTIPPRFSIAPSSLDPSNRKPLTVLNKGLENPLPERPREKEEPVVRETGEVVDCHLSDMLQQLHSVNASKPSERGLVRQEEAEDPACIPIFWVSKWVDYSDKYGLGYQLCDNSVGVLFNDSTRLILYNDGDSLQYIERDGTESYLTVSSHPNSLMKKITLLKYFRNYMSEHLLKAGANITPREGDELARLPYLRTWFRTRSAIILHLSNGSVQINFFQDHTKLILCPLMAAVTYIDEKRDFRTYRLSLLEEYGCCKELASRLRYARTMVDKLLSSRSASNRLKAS
Gal4-VP16 FLuc: VP16 counterscreen qHTS for inhibitors of ROR gamma transcriptional activity. 310,000 compounds, 3.5% hits. Drosophila S2 Gal4-VP16 UAS-luciferase, luminescence, 20 h. Potency, µM (top dose mostly 53.6 µM), inactives show top-dose activity, negative = inhibition, usual class: inhibitors;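 also: Gal4-VP16 expression switched on by copper sulfate through the metallothionein promoter; nearly all actives have a fitted effect of over 50% in size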
The depositor's hits bear a star; ? = inconclusive; · = no result given; [ ] = dose if it differs, or a comment. Unless noted, calls follow the shape of the dose curve; as a rule, active = well fitted curve in the direction sought with a large enough effect; inconclusive = small, poorly fitted or top-dose-only effect, or another doubt; inactive = no such curve, though single readings can be large; an effect the other way counts as inactive or inconclusive. Unless noted, % is scaled to controls: 0 for no effect and ±100 for the full control effect; potency is read from the fitted curve at half-maximal effect.

SMILES	Sfp inh	ALDH1A1 inh	RORgamma inh	PLK1 PBD block	Gal4-VP16 FLuc
O=C1CS/C(=C/C(=O)c2cccc(Cl)c2)N1	-9.0%	8.1%	5.62µM*	-9.4%	?
CC(C)Oc1ccc(CNC(=S)Nc2ccccc2)cc1Cl	0.2%	·	11.2µM*	-1.7%	11.2µM*
CCCCSc1nnc2c(n1)OC(C(=O)c1ccccc1)Nc1ccccc1-2 (centres undefined)	-6.0%	20µM*	34.9%	·	-2.5%
CC(C)=CCN1CCN(CCC2=C(C)CCCC2(C)C)CC1CCO (centres undefined)	16.3%	5.9%	-13.3%	-13.4%	-0.1%
CCOC(=O)c1ccc(NC(=O)c2nc[nH]c2C(=O)N(CC)CC)cc1	19.8%	·	11.2µM*	-14.4%	?
Cn1c(O)c(N=NC(=O)c2ccccc2O)c2ccccc21	?	1.1%	-40.7%	3.36µM*	-24.6%
N#Cc1ccccc1-c1ccc2ncnc(NCCN3CCOCC3)c2c1	37.4%	?	38.3%	·	15.9%
CCOC(=O)N1CCN(S(=O)(=O)c2ccc(C(=O)Nc3nnc(C)o3)cc2)CC1	1.4%	3.8%	?	-12.6%	?
COC(=O)[C@@]12C[C@@H](CC(=O)NCCCN3CCCC3=O)C(=O)N(Cc3ccc4c(c3)OCO4)C1=CCC(C)(C)C2	·	·	·	1.6%	·
COc1ccc(C2C(C(=O)N3CCCCC3)c3ccccc3C(=O)N2C)cc1 (centres undefined)	3.1%	14.1µM*	-4.4%	0.4%	-2.6%
CC(C)(Sc1ccc(CCN(CCCCC2CCCCC2)C(=O)NC2CCCCC2)cc1)C(=O)O	26.0%	-13.4%	14.4%	21.2µM*	0.7%
COc1ccccc1NS(=O)(=O)c1cc(NC(=O)C(C)NC(N)=O)ccc1N1CCCC1 (centres undefined)	·	·	·	13.4µM*	·
COc1ccc(-c2nc3cnc(N4CCN(C)CC4)nc3n(Cc3cccc(OC)c3)c2=O)cc1	-21.9%	?	-19.5%	·	-6.0%
Cc1cc(C)c2nc(Nc3nc(CSc4nc5ccccc5[nH]4)cc(=O)[nH]3)nc(C)c2c1	·	·	·	-18.1%	·
Cc1cc(NS(=O)(=O)c2ccc(NC(=O)CSc3nc4sc(C)c(C)c4c(=O)[nH]3)cc2)no1	-5.5%	-5.5%	12.5%	-18.9%	-7.3%
COCCNC(=O)C1(C)CCCN(C(=O)c2cc(OC)c(OC)c(OC)c2)C1 (centres undefined)	·	·	·	-4.7%	·
COc1cccc(/C=N/NC(=O)c2ccncc2)c1OC(=O)c1ccc(Br)cc1	12.5%	·	5.01µM*	-25.2%	11.2µM*
COc1ccccc1OCC(=O)Nc1cc(Cl)ccc1Oc1ccccc1	4.5%	7.4%	?	3.1%	-17.5%
O=C(O)CC1S/C(=N/N=C/C=C/c2ccccc2)NC1=O (centres undefined)	-6.7%	-6.9%	?	-9.1%	-3.2%
Cc1ccc(C)c(OCCn2cc(C(=O)O)c3ccccc32)c1	2.5%	-6.3%	36.9%	-16.1%	-25.5%
COC(=O)[C@@H](c1ccccc1Cl)N1CCc2sccc2C1	10.8%	-1.0%	·	·	·
Cc1cccc(NC(=O)CSc2ncnc3sc(C)cc23)c1	12.4%	·	14.2%	-14.3%	12.5%
Cc1ccc(F)cc1C(=O)N1CCCC1(C)C(=O)NCC(C)C (centres undefined)	·	·	·	-1.0%	·
O=C(NC(=S)Nc1ccc(Oc2ccc(Cl)cc2)cc1)c1ccccc1	9.6%	8.91µM*	3.55µM*	-9.0%	7.94µM*
O=C(CC(Sc1ccc(Br)cc1)C(=O)O)c1ccc(Br)cc1 (centres undefined)	35.5µM*	·	14.1µM*	·	?
SMILES	Sfp inh	ALDH1A1 inh	RORgamma inh	PLK1 PBD block	Gal4-VP16 FLuc
Cc1ccc([N+](=O)[O-])cc1S(=O)(=O)Nc1ccc(O)c(Sc2ncn[nH]2)c1	44.7µM*	·	1.3%	?	2.2%
Cc1ccc(NC(=S)/N=C(\N)Nc2nc(C)c3cc(C)c(C)cc3n2)cc1C	11.7%	5.9%	2.24µM*	-12.2%	5.01µM*
Cc1ccc(/C=N/n2c(-c3cccs3)n[nH]c2=S)cc1	-18.3%	?	2µM*	?	?
COc1ccccc1N1CCN(/N=C\c2ccc(C)o2)CC1	79.4µM*	?	?	-6.3%	?
Cc1ccc(S(=O)(=O)N2C[C@H]3C(=O)C[C@@H](c4ccc(Cl)cc4)N(S(=O)(=O)c4ccccc4C)[C@H]3C[C@H]2c2ccc(Cl)cc2)cc1	·	·	·	-15.7%	·
O=C(CNc1ccc(Cl)cc1)c1ccc(Br)cc1	7.0%	10µM*	18.0%	-5.3%	-3.3%
CCc1nc2ccc(C(=O)N(C)Cc3ccccc3)cn2c1N(CC)CCN(C)C	·	·	·	-5.2%	·
Cc1cc(/C=N/Nc2nc(N)ncc2[N+](=O)[O-])c(C)n1-c1cccc(C(F)(F)F)c1	?	·	6.31µM*	·	?
CC1(C(=O)NS(=O)(=O)c2cccc(F)c2)CCN1C(=O)c1ccccc1 (centres undefined)	·	·	·	-9.6%	·
CC1(C)CC(=O)c2sc(NC(=O)C3COc4ccccc4O3)nc2C1 (centres undefined)	16.0%	15.8µM*	?	-6.9%	6.7%
CCCCn1c(SCC(=O)NCc2ccccc2)nc2ccc(N3CCOCC3)cc2c1=O	-28.8%	?	?	-20.2%	?
CCc1cc2c(SCc3nc4sc(C(C)=O)c(C)c4c(=O)[nH]3)ncnc2s1	-9.0%	?	10µM*	-7.4%	?
O=C(Nc1ccc2ccccc2c1)C(c1ccc(C(F)(F)F)cc1)n1c(=O)c(-c2cc3ccccc3[nH]2)nc2ccccc21 (centres undefined)	·	·	·	-0.5%	·
S=C(Nc1ccc(Cl)c(Cl)c1)N1CCN(c2ccccn2)CC1	0.0%	·	-27.9%[1.91 µM]	-15.6%	-9.2%
COc1ccc(S(=O)(=O)Nc2ccc3c(c2)C(=O)N([C@H](C)CO)C[C@H](C)[C@@H](CN(C)C(=O)Nc2ccc(F)cc2)OCCCC[C@H](C)O3)cc1	·	·	·	-9.8%	·
O=C(N/N=C/c1cn(-c2cccs2)nc1-c1ccccc1)c1ccc(O)cc1	-12.9%	?	?	-3.6%	17.8µM*
O=C(O)c1ccc(NC(=S)NC(=O)c2ccc(-c3ccc(Br)cc3)o2)cc1	44.7µM*	·	-10.9%	?	-11.5%
O=C(/C=C/Nc1cccc([N+](=O)[O-])c1)c1cccs1	-16.5%	14.1µM*	?	-0.6%	?
CCCCn1c(N)c(N(CCOC)C(=O)c2ccc(COc3ccccc3)o2)c(=O)[nH]c1=O	·	·	·	-5.5%	·
COC(=O)c1ccc(CNC(=O)c2ccc(S(=O)(=O)N3CCCC(C)C3)cc2)cc1 (centres undefined)	·	·	·	2.3%	·
COc1cc(/C=N/Nc2nc3ccccc3[nH]2)ccc1O	11.2µM*	-7.7%	?	-4.2%	-28.0%
Cn1c(N/N=C/c2ccccc2)nc2sc3c(c2c1=O)CCC3	-21.5%	-13.5%	1.58µM*	-14.0%	7.08µM*
COc1ccccc1C(=O)NCCC(=O)NCC(c1ccccc1)N(C)C (centres undefined)	3.7%	·	11.2µM*	0.6%	-10.0%
CC(C)C(NC(=O)c1ccccc1F)C(=O)NCc1ccccc1 (centres undefined)	15.6%	·	-17.2%	26.7µM*	-4.3%
COc1ccc(Cl)cc1NC(=S)N(Cc1ccccc1C)CC1CCC(C(=O)O)CC1 (centres undefined)	56.2µM*	?	37.4%	29.9µM*	4.6%
Cc1c(Cl)cccc1NC(=O)N1CCN(C(=O)c2ccco2)CC1	15.6%	·	0.3%	16.8µM*	-8.5%
O=c1c(-c2cccs2)nc2cnc(N3CCNCC3)nc2n1C1CC1	11.2%	?	-1.7%	·	?
